35 compounds from ChEMBL document CHEMBL3433997, “St. Jude Leishmania screening dataset” (2016) can be followed below.

Molecules are shown by their SMILES.

Holding throughout (format): functional
The target in assay [1] is Solute carrier family 2, facilitated glucose transporter member 1 (Homo sapiens) (UniProt P11166). Description: ST_JUDE_LEISH: Cytotoxicity at 2uM final concentration against transgenic Leishmania Mexicana promastigotes LmGLUT1 that are glucose transport deficient and complemented with the human glucose transporter GLUT1. Activity is measured by DNA content using SYBR green in vitro.
Sequence of Solute carrier family 2, facilitated glucose transporter member 1 (Homo sapiens) (P11166 whole entry): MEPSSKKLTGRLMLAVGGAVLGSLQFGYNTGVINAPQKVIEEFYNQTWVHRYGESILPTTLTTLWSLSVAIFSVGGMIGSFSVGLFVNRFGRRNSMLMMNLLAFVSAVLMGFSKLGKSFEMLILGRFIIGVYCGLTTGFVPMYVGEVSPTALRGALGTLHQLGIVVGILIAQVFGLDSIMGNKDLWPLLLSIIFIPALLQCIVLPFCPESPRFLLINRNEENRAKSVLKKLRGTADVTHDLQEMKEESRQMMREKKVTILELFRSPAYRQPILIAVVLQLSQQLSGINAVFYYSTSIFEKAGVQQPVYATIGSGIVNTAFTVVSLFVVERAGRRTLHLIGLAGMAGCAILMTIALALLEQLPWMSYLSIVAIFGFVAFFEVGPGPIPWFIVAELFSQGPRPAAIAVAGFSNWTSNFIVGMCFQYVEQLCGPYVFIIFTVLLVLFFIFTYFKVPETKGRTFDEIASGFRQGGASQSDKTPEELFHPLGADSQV

Assay [2] concerns the target Hexose transporter 1 (Plasmodium falciparum) (UniProt O97467). Description: ST_JUDE_LEISH: Cytotoxicity at 2uM final concentration against transgenic Leishmania Mexicana promastigotes LmPfHT that are glucose transport deficient and complemented with the Plasmodium falciparum hexose transporter. Activity is measured by DNA content using SYBR green in vitro.
Assay [3] deals with Glucose transporter (Leishmania mexicana) (UniProt O61059). Description: ST_JUDE_LEISH: Cytotoxicity at 2uM final concentration against transgenic Leishmania Mexicana promastigotes LmGT2 that are glucose transport deficient and complemented with the L. Mexicana glucose transporter 2. Activity is measured by DNA content using SYBR green in vitro.

`CC(C)NCc1ccc(-c2cccc(-c3nc4cc(F)ccc4[nH]3)c2)cc1`: the inhibition is -1.78% in assay [1], 0.53% in assay [2] and -0.69% in assay [3].

On to `Cc1cc(NC2CCN(CC3CCCCC3)C2)nc(Nc2ccc(Br)cc2)n1` (stereo not given), for which the inhibition in assay [1] was -0.39%; in assay [2], 2.78%; in assay [3], 0.66%.

Consider `COc1ccc(NC(=O)c2c(NC(=O)c3cccs3)sc3c2CCCC3)cc1`, for which the values for the inhibition in assay [1], in assay [2] and in assay [3] were 0.31%, 2.45% and 5.21%, respectively.

As for `COc1ccc2nccc(N(C)CC3(O)CCN(CCc4ccc5c(c4)OCCO5)CC3)c2n1`, the inhibition in assay [1] turned out to be 0.49%; in assay [2] it was 0.73%; in assay [3], 2.16%.

On to `CC(=O)Nc1ccc(C(=O)Nc2ccc(-c3cccc(-c4nc5cc(F)ccc5[nH]4)c3)cc2)cn1`, for which the inhibition in assay [1] is 0.13%; in assay [2], 1.66%; in assay [3] it was -4.38%.

For the compound `COc1ccc(CN2CCN(C(=O)c3cccs3)CC2)c(O)c1`, the inhibition came out at 10.5% in assay [1], 11.1% in assay [2] and 8.97% in assay [3].

On to `CCCCCC(NCCCC)c1ccc(OCCOc2ccc(C(CCCCC)NCCCC)cc2)cc1` (stereo not given), for which the results for the inhibition in assay [1], in assay [2] and in assay [3] were 60.3%, 86% and 85.3%, respectively.

As for `CC(C)CN1CCN(CCNc2c3ccccc3nc3ccccc23)CC1`, the inhibition in assay [1] is 83%; in assay [2], 83.1%; in assay [3], 81.3%.

With `CCCCNc1nccc2ccc(-c3ccncc3)cc12`, the inhibition in assay [1] was 3.45%; in assay [2] it was 4.02%; in assay [3], 4.26%.

Turning to `Cc1nc2ccc(-c3nc4cc(N)ccc4[nH]3)cc2[nH]1`, the inhibition is -2.46% in assay [1], 10% in assay [2] and 1.44% in assay [3].

Turning to `Cc1ccc2c(Cl)c(C(=O)N3CC(C)OC(C)C3)sc2c1` (stereo not given), the results for the inhibition in assay [1], in assay [2] and in assay [3] were 0.22%, 1.09% and 3.43%, respectively.

As for `Fc1ccc2[nH]c(-c3ccc(-c4ccc(CN5CCCCC5)cc4)cc3)nc2c1`, the inhibition in assay [1] was 8.66%; in assay [2], 7.06%; in assay [3], 5.34%.

In the case of `Nc1nc(-c2ccccn2)nc(-n2nc(-c3cccc(C(F)(F)F)c3)cc2N)n1`, the figures for the inhibition in assay [1], in assay [2] and in assay [3] were 3.56%, 2.31% and 1.29%, respectively.

In the case of `O=C(NCC1CCN(Cc2cccc(C(F)(F)F)c2)C1)c1cc(-c2cccc(C(F)(F)F)c2)cs1` (stereo not given), the inhibition in assay [1] turned out to be 3.9%; in assay [2] it was 2.69%; in assay [3], 5.94%.

As to `CC(=O)Nc1ccc(CN2CCC(NC(=O)c3ccc(-c4cccc(F)c4)s3)CC2)cc1`, the inhibition in assay [1] was found to be 1.73%; in assay [2], 0.06%; in assay [3] it was 0.34%.

With `CO/C(=C\C=C\c1cc2cc(Cl)c(Cl)cc2[nH]1)C(=O)NCCCN1CC(C)N(C)CC1C` (stereo not given), the results for the inhibition in assay [1], in assay [2] and in assay [3] were 7.33%, 5.89% and 6.63%, respectively.

As to `COc1c(C)[nH]c(C)c(-c2ccc(Oc3cccc(C(F)(F)F)c3)cc2)c1=O`, the figures for the inhibition in assay [1], in assay [2] and in assay [3] were 10.2%, 10.6% and 4.46%, respectively.

With `COc1ccc(CCON2C(=N)N=C(N)NC2(C)C)cc1OC`, the inhibition was 2.04% in assay [1], 2.62% in assay [2] and 3.2% in assay [3].

On to `COc1ccc(C(=O)CCC(=O)N(Cc2ccc(-c3ccc(CNCCc4ccc(S(C)(=O)=O)cc4)cn3)cc2)C(C)CN(C)C)cc1F` (stereo not given), for which the inhibition in assay [1] was 3.43%; in assay [2], 3.18%; in assay [3], 2.85%.

`CN(C)c1ccc(-c2nc3cc(N)ccc3[nH]2)cc1`: the inhibition in assay [1] was -2.7%; in assay [2], 3.58%; in assay [3], 0.22%.

Consider `O=C(Nc1cccc(CN2CCCN(Cc3ccc4c(c3)OCO4)CC2)c1)c1ccc(-c2ccccc2)cc1`, for which the inhibition in assay [1] is 4.21%; in assay [2], 3.52%; in assay [3] it was 0.89%.

`COc1cc2nc(N3CCC(CNC(=O)c4ccc(-c5ccc(C(=O)N(C)C)cc5)c(OCCO)c4)CC3)nc(N)c2cc1OC`: the inhibition came to 2.82% in assay [1], 3.22% in assay [2] and 2.26% in assay [3].

Regarding `Oc1c(C(Nc2ccccn2)c2ccc(Cl)cc2Cl)ccc2cccnc12` (stereo not given), the values for the inhibition in assay [1], in assay [2] and in assay [3] were 3.22%, 5.81% and 0.74%, respectively.

For `O=C(Cn1c(CCc2cccc(F)c2F)cc(=O)c2cccnc21)N(CCn1ccnc1)Cc1ccc(-c2ccc(C(F)(F)F)cc2)cc1`, the values for the inhibition in assay [1], in assay [2] and in assay [3] were -0.44%, 1.8% and -1.45%, respectively.

For the compound `NC(=O)c1cccc(C(=O)Nc2cccc(-c3ccc(-c4nc5ccccc5[nH]4)s3)c2)c1`, the inhibition in assay [1] turned out to be 1.49%; in assay [2] it was 1.48%; in assay [3], 0.12%.

Consider `O=C(NCC1CCC(C(=O)NC2CCCc3ccccc32)CC1)c1ccc(O)c(-c2ccc(Cl)c(Cl)c2)c1` (stereo not given), for which the inhibition in assay [1] is 3.42%; in assay [2], 2.81%; in assay [3] it was 4.27%.

Regarding `COc1ccc2nccc(NC(=O)C3(O)CCC(NCc4ncc5c(c4Cl)OCCO5)CC3)c2n1` (stereo not given), the values for the inhibition in assay [1], in assay [2] and in assay [3] were 7.91%, 8.5% and 2.13%, respectively.

Take `O=c1cc(N2CCNCC2)c(Cl)nn1Cc1ccc(NS(=O)(=O)c2ccc(Oc3ccccc3)cc2)cc1`: the inhibition amounted to 1.25% in assay [1], 3.7% in assay [2] and 1.23% in assay [3].

Take `Cc1cccc2nc(-c3ccc(-c4cccc(CNCCCN5CCCC5=O)c4)s3)[nH]c12`: the inhibition in assay [1] is 3.74%; in assay [2], 2.33%; in assay [3], 2.91%.

In the case of `O=C(Nc1ccc(-c2nc3ccccc3[nH]2)cc1)C1CCN(Cc2cccc(F)c2F)CC1`, the inhibition was 24.2% in assay [1], 28.4% in assay [2] and 16% in assay [3].

In the case of `COc1cccc2c(N/N=C/c3ccc([N+](=O)[O-])cc3)ccnc12`, the inhibition in assay [1] is 11.3%; in assay [2] it was 6.04%; in assay [3] it was 1.25%.

Take `Cc1cc(N[C@@H](CC(C)C)C(=O)NC2CCCC2)nc(NCc2ccccc2C)n1`: the inhibition in assay [1] is 4.21%; in assay [2] it was 4.39%; in assay [3], 1.62%.

On to `CC(C(=O)OCCOCn1cnc2c(=O)[nH]c(N)nc21)N(C)C(=O)OC(C)(C)C` (stereo not given), for which the inhibition in assay [1] was -2.44%; in assay [2], -1.51%; in assay [3] it was -3.59%.

In the case of `Oc1ccc(Nc2ccnc3cc(Cl)ccc23)cc1`, the inhibition in assay [1] is 3.83%; in assay [2], 4.67%; in assay [3], 4.27%.

`CCOc1ccc(C(=O)Nc2cc(Cl)ccc2O)cc1Cl`: the inhibition was -1.03% in assay [1], 0.11% in assay [2] and -1.5% in assay [3].
